Screens (PubChem)
Only a selection was taken, and hits are over-represented in it overall.
VACV E9 pol inh: vaccinia E9 polymerase processive synthesis inhibition; in vitro processive DNA synthesis, absorbance read-out; stronger effect = lower value; normalized absorbance, % (test concentration not listed); actives 0.94% (n = 46,000); AID 493162; in the data active = normalized absorbance mostly below about 85%, no sharp cut-off; inactive = mostly above about 86%
Numbers without * were called inactive.

SMILES	VACV E9 pol inh
O=C(O)COc1ccc2c(-c3ccccc3)cc(=O)oc2c1	102
COc1ccc(CN=C2SCC(=O)N2c2ccccc2)cc1Cl	89
N#CCc1ccc(C(=O)c2cccs2)s1	104
N=C(N)c1cccc(NC(=O)Nc2cccc(C(=N)N)c2)c1	77*
CC(C)(C)N(Cc1ccccc1)C(=O)CCCN1C(=O)/C(=C/c2cccs2)SC1=S	100
COc1ccc2nc(-c3ccccc3)cc(C(=O)O)c2c1	90
O=C(OCCC1(c2ccccc2)C(=O)c2ccccc2C1=O)c1cc2ccccc2oc1=O	98
COc1ccc2cc3cc(C(=O)NCc4ccco4)oc3nc2c1	87
CCCCC1CCC(C(=O)OCC(=O)c2ccc(Br)cc2)CC1 (centres undefined)	94
COc1ccc(NC(=O)c2cc3sccc3n2Cc2ccc(F)cc2)cc1Cl	104
COc1cc(C(=O)NCc2ccc(OCCN(C)C)cc2)cc(OC)c1OC	101
O=C(NC(Sc1ccncn1)C(=O)c1ccccc1)c1ccccc1 (centres undefined)	98
Cc1ccc(C=Nc2ccc(F)c(F)c2)o1	102
Nc1sc(-c2ccccc2)c(Cc2ccccc2)c1C(=O)O	90*
Cc1cc2cc(CNC(=O)/C=C\c3ccccc3)ccc2n1C	99
CCC(=O)Oc1cccc(N2C(=O)C3C4C=CC(C4)C3C2=O)c1 (centres undefined)	99
CC(N)Cc1ccccc1 (centres undefined)	99
CCN(CC)CCNc1ccc(CO)c2sc3ccccc3c(=O)c12	60*
Nc1nc2n(n1)C(c1ccc(Br)cc1)C=C(c1ccccc1)N2 (centres undefined)	86
CCN1C(=O)c2ccccc2S(=O)(=O)c2ccc(C(=O)N3CCc4ccccc43)cc21	98
CCOC(=O)COc1ccccc1O	103
COc1ccc2c(c1)oc(=O)c1ccccc12	92
O=C(COC(=O)c1n[nH]c2ccccc12)NC1CC1	103
CCOc1ccccc1N(C)C(=O)c1cc2cc3ccc(OC)cc3nc2s1	97
CC(C)=Cc1ccc(O)cc1	99
SMILES	VACV E9 pol inh
O=C1CSC(=S)N1/N=C/c1cc(Br)cc(Br)c1O	81*
CCc1ccc2oc(-c3ccc(OC)cc3)cc(=NCC(=O)O)c2c1	96
Cc1cc(C)n2nc(CNC(=O)Nc3ccccc3Cl)nc2n1	103
CC(C)N(Cc1nc(-c2ccccc2)no1)C(=O)C1CCCCC1	99
CCN1CN=C(Nc2nc(C)c3cc(C)ccc3n2)NC1	49*
Cc1cc(C)c(C(=O)C/C(=N/O)C(F)(F)F)c(=O)[nH]1	92
Cc1cc(C)cc(N(CC(=O)O)S(=O)(=O)c2c(C)n[nH]c2C)c1	91
COc1ccc(N=c2cc(-c3ccc(OC)cc3)oc3ccc(O)cc23)cc1	63*
COc1ccc(NC(=O)c2sc3cc(Cl)ccc3c2Cl)cn1	90
O=C(O)c1cccc(N2C(=O)/C(=C/c3ccccc3)SC2=S)c1	90*
Cc1ccc2oc(=O)cc(CN3CCOCC3)c2c1	99
COc1cccc2sc(NC(=O)c3ccccc3Cl)nc12	107
O=C(Oc1cccnc1I)c1cccc(C(F)(F)F)c1	105
NC(CC(=O)O)c1ccccc1C(F)(F)F (centres undefined)	99
CN1C2CCC1CC(NC(=O)Nc1ccc(Cl)cc1)C2 (centres undefined)	100
O=C(CCOc1ccccc1)N1CCN(c2nc3ccccc3s2)CC1	88
CN1CCN(Cc2c3ccccc3cc3ccccc23)CC1	88
CC(=O)Nc1ncc(CN2CCOCC2)s1	98
C=C(NCc1ccco1)c1ccc(Cl)cc1	104
CCOC(=O)CSc1nc(C2CC2)cc(-c2ccccc2)c1C#N	99
COc1ccccc1N1CCN(Cc2c(O)ccc3ccccc23)CC1	102
O=C(Nc1ccncc1)c1snc2ccc(Cl)cc12	102
O=C(O)CC(c1ccsc1)n1cccc1 (centres undefined)	102
Oc1c(Br)cc(Br)cc1C=Nc1ccccc1F	81*
O=C(/C=C/c1ccccc1)Nc1nc2ccc(S(=O)(=O)N3CCCC3)cc2s1	101
SMILES	VACV E9 pol inh
CSc1nc2ccc3nc(NC(=O)c4ccccc4Cl)sc3c2s1	100
CN1C=C/C(=C\c2cc[n+](C)c3ccccc23)c2ccccc21	84*
CC(C)C(NC(=O)c1cc2ccccc2cc1O)C(=O)O (centres undefined)	104
Cc1ccccc1C1C(=O)c2ccccc2N(C)C1=O (centres undefined)	89
COc1ccc(OC)c(NC(=O)c2cccnc2)c1	100
CCOc1ccc2nc(NC(=O)C(C)C)sc2c1	115
COc1ccc2cc3cc(C(=O)NCCN4CCN(c5ccccc5F)CC4)sc3nc2c1	102
N#CC(C(=O)O)C1C(=O)Nc2ccccc21 (centres undefined)	109
Cc1csc2nc(CSc3nnnn3-c3ccccc3)cn12	100
O=C(c1ccc(Cl)c(Cl)c1)n1ccc(C2CC2)n1	75
O=C(Cc1ccccc1)Nc1ccc(O)c(-c2nc3ccccc3s2)c1	99
S=c1n(CN2CCCCC2)nc(-c2ccccc2)n1-c1ccccc1	100
CCOC(=O)c1c(C)oc2c1c(CN1CCN(C)CC1)c(O)c1ccccc12	99
N#Cc1ccc(COC(=O)CCC(=O)c2ccc(F)cc2)cc1	107
CCc1ccc(NC2=NC(C(=O)Nc3ccccc3)CC(=O)N2)cc1 (centres undefined)	104
CC(=O)Oc1ccc2c(c1)CCC1C2CCC2(C)C(=O)CCC12 (centres undefined)	96
CN(C)Cc1ccc2ccc3cccc4ccc1c2c34	12*
Cc1ccc(C)n1-c1cccc(C(F)(F)F)c1	99
Cc1c(C)n(CC(O)CNC2CCCCC2)c2ccccc12 (centres undefined)	100
Cc1ccc(C)n1-c1cccc(N)c1	100
CCOC(=O)/C(C#N)=C1\Nc2ccccc2C1=O	100
S=C(Nc1ccccc1)Nc1ccccc1-c1nc2ccccc2[nH]1	68*
CC(C)C(=O)Nc1ccccc1-c1nc2ccccc2[nH]1	94
CCCCN(C)S(=O)(=O)c1ccc2[nH]c(=O)ccc2c1	89
CCN1CCN(S(=O)(=O)c2ccc(Oc3ccccc3)cc2)CC1	108
SMILES	VACV E9 pol inh
CCOC(=O)Cc1csc(C)n1	100
CC(Nc1ccc(Br)cc1)C(=O)Nc1cccc(Cl)c1Cl (centres undefined)	98
COc1ccc2nc(C)cc(Nc3ccccc3)c2c1	81*
Cc1ccc(S(=O)(=O)Nc2ccc(Br)cc2C(NCC(=O)O)c2ccccc2)cc1 (centres undefined)	68*
CCN1CCCC1CNC(=O)c1nnc(Cc2cccc(F)c2)o1 (centres undefined)	108
C(=NCc1cccnc1)c1c2ccccc2cc2ccccc12	42*
O=C(O)CCCC(=O)c1ccccc1	100
O=C(O)Cn1c(-c2ccc(Br)cc2)nc(=S)c2c1CCCC2	100
CCn1cc(CCCC(=O)O)c2ccccc21	104
CCCNC(=O)c1nnc(Cc2ccc(OC)c(OC)c2)o1	101
CCc1nc2ccccc2n1CCCOc1ccc(Cl)cc1	94
COC(=O)C(C(=O)OC)C(Nc1ccccc1)c1ccccc1 (centres undefined)	20*
CC(=O)N(/C=C1\SC(=S)N(CC(F)(F)F)C1=O)c1ccccc1	92
O=C(O)c1ccccc1NCc1ccc(Cl)cc1	53*
O=C(O)CNS(=O)(=O)/C=C/c1ccccc1	100
O=C(CNC(=S)N(Cc1ccccc1)Cc1cccs1)NC1CCCCC1	77*
CCOC(=O)c1cccc2c1-c1ccccc1C2=O	92
Cc1ccc(CN2COc3c(Cl)cc4c(C)c(C)c(=O)oc4c3C2)cc1	69*
COc1ccc(-c2cc(=Nc3ccc(C)cc3C)c3cc(O)ccc3o2)cc1	100
O=C(Nc1nc2ccccc2s1)c1ccccc1	101
O=C1/C(=C/c2cc3ccccc3o2)CC/C1=C\c1cc2ccccc2o1	99
